Assay outcomes (PubChem)
Most compounds without a hit are left out; they make up all but 2.4% or so of the library.
Pol kappa inh: inhibitors of human DNA polymerase kappa | Q9UBT6 | purified Pol kappa, fluorescent DNA synthesis assay, 10 min | Potency, µM (doses to about 107 µM), inactives show at the top dose activity, negative = inhibition, usual class: inhibitors | hit rate 0.53% among 400,000 | AID 588579; further: on the % scale 0 is the no-effect control and ±100 the full control effect
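Kinetic fluorescence screen: compound preincubated 15 min RT with 10 nM enzyme; 50 nM substrate (final) initiates; reads at 0/10 min.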
Pol beta inh: blocks human DNA polymerase beta activity; hit rate 1.3% among 340,000; Potency, µM (series often up to 114 µM), inactives show at the highest dose activity change, negative = inhibition, most hits filed as inhibitors; Pol beta primer extension/strand displacement, fluorescence kinetic; P06746; AID 485314; further: on the % scale 0 is the no-effect control and ±100 the full control effect
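Values derive from four-parameter Hill fits of normalized kinetic data: reads at 0 and 10 min following addition of 50 nM substrate to 10 nM Pol beta preincubated 15 min with compound.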
TDP1 block: inhibitors of human tyrosyl-DNA phosphodiesterase TDP1 | recombinant TDP1, AlphaScreen DNA substrate cleavage | Potency, µM (titrated, usually from 130 µM), for the others: at the top dose activity change, negative = inhibition, most hits filed as inhibitors | hit rate 0.28% among 350,000 | Q9NUW8; further: on the % scale 0 is the no-effect control and ±100 the full control effect; nearly all actives have a fitted effect of over 40% in size
Target sequence (Q9NUW8 whole entry, looked up): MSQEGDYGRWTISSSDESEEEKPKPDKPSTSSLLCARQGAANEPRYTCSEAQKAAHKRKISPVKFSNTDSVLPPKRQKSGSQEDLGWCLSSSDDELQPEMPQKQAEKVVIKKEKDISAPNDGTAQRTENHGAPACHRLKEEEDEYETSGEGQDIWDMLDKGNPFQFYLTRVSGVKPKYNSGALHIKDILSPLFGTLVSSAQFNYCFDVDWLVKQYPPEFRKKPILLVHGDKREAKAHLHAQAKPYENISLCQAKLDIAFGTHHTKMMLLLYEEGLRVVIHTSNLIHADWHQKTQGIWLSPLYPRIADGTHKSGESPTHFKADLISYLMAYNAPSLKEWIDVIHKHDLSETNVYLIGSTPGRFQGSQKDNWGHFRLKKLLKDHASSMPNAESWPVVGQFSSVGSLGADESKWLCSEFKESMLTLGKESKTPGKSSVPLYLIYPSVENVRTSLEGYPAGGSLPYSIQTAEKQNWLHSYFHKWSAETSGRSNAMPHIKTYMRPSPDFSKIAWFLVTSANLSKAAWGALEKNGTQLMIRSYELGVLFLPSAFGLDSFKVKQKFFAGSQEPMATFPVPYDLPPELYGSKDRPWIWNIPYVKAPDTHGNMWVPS
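AlphaScreen read-out: signal falls as enzyme removes the 3' tyrosine-FITC from a 5'-biotinylated DNA oligo (15 nM, 5 min, RT). Enzyme was E. coli-made recombinant Tdp1 at 1 nM, exposed to compound for 15 min beforehand; beads 10 ug/ml, 10 min.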
Pol iota inh: blocks human DNA polymerase iota activity | Q9UNA4 | Pol iota fluorescent replication assay, 10 min | Potency, µM (doses to about 115 µM), without a hit: at the highest dose activity, negative = inhibition, hits mostly inhibitors | hit rate 1% among 390,000 | AID 588590
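Fluorescent replication assay read twice, at 0 min and 10 min after adding 50 nM (final) substrate. Enzyme (10 nM) and compounds were first incubated 15 min at room temperature; enzyme-free buffer wells were negative controls.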
POLH inh: DNA polymerase eta (human) inhibition; AID 588591; recombinant Pol eta, fluorescent DNA replication assay; Potency, µM (top dose mostly 114 µM), for the others: at the highest dose activity change, negative = inhibition, most hits filed as inhibitors; hit rate 1.2% among 390,000; Q9Y253; further: on the % scale 0 is the no-effect control and ±100 the full control effect
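Pol eta (10 nM) was preincubated with compounds for 15 min at room temperature, after which fluorescent replication substrate (50 nM final) was added to start the reaction. Fluorescence was read kinetically at 0 and 10 min.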
An asterisk follows results filed as active; ? = inconclusive; · = no result shown; ! = not confirmed by another sample; [ ] = remark or other dose. The call rests on the fitted dose curve; in most records, active means well fitted curve in the direction sought with a large enough effect; inconclusive means small, poorly fitted or top-dose-only effect, or another doubt; inactive means no such curve, though single readings can be large; an effect the other way counts as inactive or inconclusive. Potency means the concentration at half of the fitted maximal effect.

SMILES | Pol kappa inh | Pol beta inh | TDP1 block | Pol iota inh | POLH inh
COc1ccc(CC(=O)OCC(=O)Nc2ncc(Cl)c(C)c2Cl)cc1 | -38% | · | -11% | ? | 20µM*
C/C(=N\NC(=O)c1ccc(N2CCCC2=O)cc1)c1ccccc1 | -7% | 24% | 2%[0.0935 µM] | 42% | -17%
O=C1c2ccc(O)c(O)c2C(=O)c2c(O)ccc(O)c21 | 2.8µM* | · | · | · | ·
CC(C)(C)n1ncc2c(=O)n(Cc3ccccc3SC(F)(F)F)cnc21 | 4% | · | · | 9% | ·
O=C(NCc1ccccc1Cl)c1ccc(Cn2c(=O)c3cccn3c3cccnc32)cc1 | -18% | 7% | 5% | -13% | -8%
Cc1ccc(N(CCC#N)C(=O)CSc2ccc3c(c2)OCCO3)cc1 | -12% | 0% | 0% | 1% | -6%
COc1ccc(NS(=O)(=O)c2ccc3[nH]c4c(c3c2)CCCC4)cc1OC | -9%[60.1 µM] | ? | 9% | -5% | -12%
Cc1ccccc1CCNC(=O)c1ccc(Cn2c(=O)c3cccn3c3cccnc32)cc1 | 3% | ? | 0% | ? | 89µM*
NC(=O)c1ccccc1NC(=O)/C=C/c1ccc(Cl)cc1 | -9% | -1% | 3% | 7%[58.9 µM] | -3%
COCCN1C(=O)/C(=C2/C(=O)N(CC(=O)Nc3ccccc3Cl)c3ccccc32)SC1=S | -13% | 8% | 3% | 28% | -6%
O=C(N/N=C/c1ccncc1)c1ccc(NC(=O)c2cccc(Cl)c2)cc1 | ? | 8.9µM* | 5% | ? | ?
Cc1ccc2c(=O)c3ccccc3n(CCCN)c2c1C | 7.9µM*! | · | 17% | · | ·
Cc1cc(C)nc(/N=C2/NC(=O)CS2)n1 | 8% | 4% | -3% | ? | 3%
COc1ccc(/C=C2/SC(=S)N(NS(=O)(=O)c3ccc(C)cc3)C2=O)cc1 | -15% | ? | 9%[0.0935 µM] | ? | 79µM*
C=C(Br)COC(c1ccco1)[C@H](Cc1ccccc1)NC(=O)OC(C)(C)C (some centres undefined) | -15% | · | · | 17% | ·
O=C(NCCCN1CCN(c2ccccc2F)CC1)C1COc2ccccc2C1 (centres undefined) | -4%[60.1 µM] | 2% | 3% | 16% | -20%
Cc1cc(C)c2c(N)c(C(=O)Nc3nccs3)sc2n1 | -21% | 40µM* | ? | 5% | ?
O=C1CC(=O)N(CCNc2ncc(C(F)(F)F)cc2Cl)C(=O)N1 | ? | 56µM* | -2% | 25µM* | -13%
COc1ccc(C(=O)Nc2cccc(S(C)(=O)=O)c2)cc1OC | 4% | 3% | 4% | 92% | -21%
Cc1cccc(OCCC(=O)NO)c1 | 1% | · | · | 14% | ·
CCC(Sc1nc2cc3c(cc2c(=O)n1CCCC(=O)NCc1ccc2c(c1)OCO2)OCO3)C(=O)NCCCOC (centres undefined) | 3%[60.1 µM] | 41% | 0% | 1% | 6%
CC(=O)NCCNc1ncncc1-c1ccccc1C(F)(F)F | -2%[60.1 µM] | · | 32µM* | · | ·
CCOc1ccc(-n2c(C)cc(/C=N/Nc3nc(C)cc(=O)[nH]3)c2C)cc1 | -5% | 20% | 10% | -9% | -1%
CCc1ccc2[nH]c(=O)c(CN(Cc3ccccc3)Cc3nnnn3C(C)(C)C)cc2c1 | 4% | · | 1% | 24% | ·
COc1ccccc1OCCn1c(NC(=O)c2ccccc2Cl)nc2ccccc21 | -25% | 15% | 8% | -12% | -12%
SMILES | Pol kappa inh | Pol beta inh | TDP1 block | Pol iota inh | POLH inh
C=CCOc1ccc(/C=C2\SC(=S)N(C(C(=O)O)c3ccccc3)C2=O)cc1 (centres undefined) | -4% | 5% | 6% | ? | 79µM*
O=C(O)C1C2C=CC(C2)C1C(=O)NCc1ccccc1F (centres undefined) | -13% | 0% | · | 5% | 2%
Cc1ccc(SCc2ccc(C(=O)NCc3ccncc3)cc2)cc1 | -2% | ? | -1% | 28µM* | ?
CC[C@]1(O)C[C@H]2CN(CCc3c([nH]c4ccccc34)[C@@](C(=O)OC)(c3cc4c(cc3OC)N(C=O)[C@H]3[C@@](O)(C(=O)OC)[C@H](OC(C)=O)[C@]5(CC)C=CCN6CC[C@]43[C@@H]65)C2)C1 | -8%[60.1 µM] | · | 2% | -3% | ·
CCCCCCCCCC[n+]1cccc2cc(Br)ccc21 | -36% | · | · | -6% | ·
c1coc(-c2nnc(-c3ccco3)nn2)c1 | 18µM* | 7.9µM* | · | ? | 8.9µM*
CC(C)Sc1ncc(Cl)c(C(=O)Nc2ccc(S(=O)(=O)N3CCCCC3C)cc2)n1 (centres undefined) | 0% | 7% | 0% | -19% | -17%
O=c1c2c(nc3cc(-c4ccccc4Cl)[nH]n13)CCS2 | -16% | 35µM* | 5% | -8% | 0%
O=C1c2ccccc2C(=O)N1Cc1ccncc1 | · | · | 1% | · | ·
COc1cccc(N2C(=O)C(c3ccccc3)=C(c3nc4ccccc4s3)C2NC(C)=O)c1 (centres undefined) | -2% | 89µM* | 6% | 1% | -17%
CC1(OC(=O)C2CCCC2)C(=O)C=C2C=C(c3ccsc3)N(CCCCO)C=C2C1=O (centres undefined) | 1% | 29% | 9%[21 µM] | 107% | -7%
CCCCCCCCCCCCCCCCCCc1ccc(C(=O)/C=C\C(=O)O)cc1 | 13µM* | · | ? | · | ·
NC[C@H]1O[C@@H](n2cnc3c(N)ncnc32)[C@H](O)[C@@H]1O | -26%[60.1 µM] | · | · | · | ·
CCCCCCc1cc2cc(C(N)=O)c(=N)oc2cc1O | · | 32µM* | 2% | · | ·
COc1ccc(CN(Cc2ccccc2)C(=O)c2ccccc2O)cc1 | · | · | 11µM* | · | ·
Cc1ccc(OCC(=O)N/N=C/C=C/c2ccco2)c(Br)c1 | 79µM* | -23% | 4% | 50µM* | -6%
CCCNC(=O)C1CCN(S(=O)(=O)c2ccc3nc4c(c(C(=O)O)c3c2)CCCCC4)CC1 | -10% | 2% | 0% | 6% | -22%
Cc1c(Cl)cccc1NC(=O)CSc1sc2c(O)cc(=O)[nH]c2c1C#N | -20% | 22% | 2% | ? | -26%
NC(=O)COC(=O)c1c2c(nc3ccccc13)CCC2 | ? | ? | -3% | ? | 35µM*
O=S(=O)(NCCNC/C=C/c1ccc(Br)cc1)c1cccc2cnccc12 | 5%[19.4 µM] | 8%[57.1 µM] | 10% | -1%[58.9 µM] | -6%[57.1 µM]
O=C1CC(c2ccccc2)Oc2cc(O)cc(O)c21 (centres undefined) | 2% | 17% | · | 9% | -10%
